# Data published in the supplement of paper PMC5407854, “Inhibitor of ppGalNAc-T3-mediated O-glycosylation blocks cancer cell invasiveness and lowers FGF23 levels” (eLife, 2017).
# Whole data set: some 1,700 compounds, median “T3 sensor activation Q score (MG/GFP ratio z-score vs DMSO controls)” near 0.25, cut for the highest 2% near 1.9. Shown is part of a subset that was picked to be rich in the highest values.
# Tested on: ppGalNAc-T3 sensor
# Experiment: T3 sensor activation Q score (MG/GFP ratio z-score vs DMSO controls) (SD units); higher = more sensor activation (inhibition of ppGalNAc-T3 glycosylation)
# Settings: HEK293 sensor cells; 10 µM; 6 h
# Procedure: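 Cells were treated with compound at 10 uM for 6 h, then MG/GFP ratio was read by flow cytometry (10,000 cells per well, duplicate wells). Q = (R - R_neg)/SD_neg relative to DMSO vehicle controls; the signal rises when the glycosyltransferase is inhibited.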
row,Compound,T3 sensor activation Q score
1,c1ccc(N=NN2CCOCC2)cc1,-0.75
2,Cc1c(CCO)c(=O)n2n1CCCC2,-0.55
3,O=C1N=NC2=C1c1c3ccccc3c(O)n1CC2,1.7
4,O=C1OC(CN(Cc2ccccc2)Cc2ccccc2)CN1/N=C/c1ccc([N+](=O)[O-])o1 (stereo not drawn),-0.6
5,Cn1c(=O)c2[nH]c(N3CCCCC3)nc2n(C)c1=O,1.9
6,CN1C(=C=Cc2cc(I)c(O)c(I)c2)C(C)(C)c2ccccc21,1.9
7,CN(C)S(=O)(=O)Nc1cccc(Br)c1,1.8
8,c1ccc(-c2nc[nH]c2-c2ccccc2)cc1,0.1
9,Nc1ccc(S(=O)(=O)NCC2CCCCO2)cc1 (stereo not drawn),1.6
10,CN(C)S(=O)(=O)c1ccccc1N=C=S,-1.15
11,C=CCNC(=S)NCC,1.9
12,Cc1nc2ccccc2nc1NS(=O)(=O)c1ccc(N)cc1,-0.1
13,CC(C)=CCC/C(C)=C\C(N)=O,0.2
14,NC1(N2SC(S)=C3CCCC=C32)CCCCC1,0.75
15,OC(COc1ccc(Cl)cc1)CN1CCN(c2cccc(Cl)c2)CC1 (stereo not drawn),-0.65
16,Cc1ccc(NC(=O)c2ccc(CN3CCN(C)CC3)cc2)cc1Nc1nccc(-c2cccnc2)n1,-1.55
17,N#CC1=C2CCCCC2(O)NC1=O (stereo not drawn),-0.45
18,Cc1ccn(C)c(=N)c1,2
19,O=C(Nc1cccc([N+](=O)[O-])c1)c1cccc(C(=O)Nc2cccc([N+](=O)[O-])c2)c1,-0.25
20,C/C(=N\NC(=S)N1CC2CCC(CC2)C1)c1cnccn1,-1.2
21,CC(=NO)C1CC(CC(=O)O)C1(C)C (stereo not drawn),-0.55
22,CC1CC(C)(C)NC2(CCCC2)N1 (stereo not drawn),-0.6

row,Compound,T3 sensor activation Q score
1,CC(C)NC(=O)c1ccc(C(C)C)cc1,-0.3
2,COc1ccc(NC(=O)CC(C)=O)c(OC)c1,-0.1
3,Cc1nc(C(N)=O)nc2ccccc12,0.2
4,Cc1cnc2cc(Cl)ccc2c1SCC(=O)O,0.5
5,Clc1ncnc2[nH]ccc12,-0.05
6,CCCCCCCC1(C)NC(=O)NC1=O (stereo not drawn),-1.9
7,O=C(C(=O)c1cccnc1)c1cccnc1,1.75
8,CCc1ccc(CCN2C(=O)c3ccccc3C2=O)nc1,0.1
9,CC(C)(C)c1ccc(C(=O)N2CCOC23CCCCC3)cc1,1.85
10,C[C@@H]1O[C@@H](Oc2c(-c3cc(O)c(O)c(O)c3)oc3cc(O)cc(O)c3c2=O)[C@H](O)[C@H](O)[C@H]1O,0.05
11,C=CCNC(=S)N1CCN(c2ccccc2Cl)CC1,-0.25
12,c1ccc(-c2nnc3nc(N4CCCCC4)nc(N4CCCCC4)n23)cc1,1.3
13,CC(C)(C)n1nc(C2CC2)cc1NC(=O)Nc1ccccc1,0.25
14,c1ccc2[nH]c(-c3ccncc3)nc2c1,0.2
15,O=C(N(c1ccccc1)c1ccccc1)N(c1ccccc1)c1ccccc1,1
16,CC1=C2C3OC(=O)C(C)C3CCC2(C)C=C(Cl)C1=O (stereo not drawn),1.1
17,CC1(C)OC2C(CO)OC(n3cnc4c(=S)nc[nH]c43)C2O1 (stereo not drawn),0.4
18,NS(=O)(=O)c1ccc(NC(=S)NC(=O)c2ccco2)cc1,1
19,NC(N)=NS(=O)(=O)c1ccc(N=C2C(=O)Nc3ccccc32)cc1,0.3
20,COc1ccc(OC)c(NC(=O)c2cc3oc4ccccc4c3cc2O)c1,-1.55
21,O=c1cc(-c2ccc(Cl)cc2)[nH]c2ccccc12,0
22,COc1ccccc1NC(=O)c1cc2ccccc2cc1O,-0.55

row,Compound,T3 sensor activation Q score
1,CCCCOc1ccc(N=Nc2ccc(N)nc2N)cn1,1.7
2,CCOC(=O)/C(C#N)=C1\SS/C(=C(/C#N)C(=O)OCC)S1,0.55
3,O=C(Nc1ccc(Nc2ccncc2)cc1)c1ccc(Nc2ccnc3ccc([N+](=O)[O-])cc23)cc1,9.85
4,CC(C)(C)N1CC(OC(N)=O)C1,1.65
5,CN(C)c1ccc(N=Nc2ccccn2)cc1,-0.95
6,NCCN1CCNCC1,1.85
7,Nc1ccc(C(=O)Nc2ccc(NC(=O)c3ccco3)c(O)c2)cc1,1.85
8,Cc1ccc(CC#N)c(-c2c(CC#N)ccc(C)c2C)c1C,-0.85
9,O=c1cc(-c2cccnc2)oc2c1ccc1ccccc12,1.25
10,Nc1nc(N)c2cc(Sc3ccc4ccccc4c3)ccc2n1,1.15
11,COC(=O)CC1(C(=O)OC)Nc2cc(Cl)c(Cl)cc2S(=O)(=O)N1O (stereo not drawn),0.7
12,OC[C@H]1O[C@@H](n2cnc3c2NC=NC[C@H]3O)C[C@@H]1O,1.3
13,C[C@@H]1C[C@H]2OC(=O)[C@@]3(C)CCC[C@@](C)([C@@H]23)[C@@]1(O)CCc1ccoc1,0.2
14,COC(=O)CC1OCC=C2CN3CCC45C6=CC(=O)C(=O)C([N+](=O)[O-])=C6NC4C1C2CC35 (stereo not drawn),-0.2
15,O=c1[nH]c(SCc2ccccc2[N+](=O)[O-])nc2nc[nH]c12,0.3
16,CCOC(=O)Nc1c(Cl)n(C)c(=O)n(C)c1=O,1.75
17,CCOC(=O)c1cc(OCC)c2c(ccc3ccccc32)n1,1.85
18,O=C(O)C1OCC2(CO1)COC(C(=O)O)OC2 (stereo not drawn),0.6
19,OCc1ncccc1O,-0.75
20,NC(=O)CCC(C(=O)O)N1C(=O)c2ccc(O)cc2C1=O (stereo not drawn),-0.1
21,O=C(Nc1cccc2ccccc12)c1ccccc1,-0.45
22,Cc1c(NC(=O)Nc2c(Cl)cccc2Cl)c(=O)n(-c2ccccc2)n1C,0.1

row,Compound,T3 sensor activation Q score
1,Cc1cc(=O)c2c(=O)[nH][nH]c2[nH]1,-1.35
2,Cc1ccc(-n2nnnc2-c2cccnc2)cc1,-0.15
3,COc1ccc([N+](=O)[O-])cc1NS(=O)(=O)c1ccc(C)cc1,-0.7
4,CC1(C)CC(Nc2ccc(Nc3ccccc3)cc2)CC(C)(C)N1,1.85
5,O=c1cc(-c2ccccc2)nc2cc(-c3ccco3)[nH]n12,0.35
6,CCOc1ccc(/C=C2\CCc3ccccc3C2=O)cc1,1.85
7,CCOC(=O)Nc1cc2c(c(N)n1)N=C(c1ccccc1)CN2,4
8,CC1=CC2C(C(O)CC3(C)C2CC(C)C32OCOC23COCO3)C2(C)CC(=CO)C(=O)C=C12 (stereo not drawn),-3.35
9,Nc1c(Cl)ncnc1NCCO,0.55
10,N=C(N)n1c(N)nc2ccccc2c1=O,-0.55
11,c1ccc2c(c1)[nH]c1c3ccccc3sc21,-0.95
12,O=C1OCC/C1=C\NCCCCCCCCN/C=C1\CCOC1=O,1.2
13,O=C(/C=C/c1ccccc1)CC(c1ccccc1)N1CCOCC1 (stereo not drawn),0.15
14,CC1CC=C(O)C12OCC(C)(C)CO2 (stereo not drawn),-0.05
15,O=C1CSC(c2cccs2)N1c1nncs1 (stereo not drawn),0.05
16,CN(C)c1ccc(/C=C2/C=C(c3ccc4c(c3)CCCC4)OC2=O)cc1,0.9
17,COCC(=O)OC1CCn2c1nc1c2C(=O)C(C)=C(NC(C)=O)C1=O (stereo not drawn),-0.35
18,CC(=O)NC1(C(=O)O)CCCC1,-1.1
19,OCC1(CO)CC2(C1)CC(CO)(CO)C2,-1.15
20,Nc1ccc(C(=O)Nc2cccc(N)c2)cc1,-1.35
21,Cc1ccc(S(=O)(=O)N2CC=C(N)N2)cc1,-0.2
22,CCC(C)NC(=O)c1cccc(C)c1 (stereo not drawn),1.35

row,Compound,T3 sensor activation Q score
1,O=C1/C(=C\c2ccc([N+](=O)[O-])cc2)CCc2ccccc21,0.4
2,CCOC(=O)c1c(O)cc(C)[nH]c1=O,-0.85
3,CC1=Nc2ccccc2/C1=C\c1c(C)[nH]c2ccccc12,-0.45
4,Cc1ccncc1C(N)=O,1.9
5,CCOC(=O)Nc1csnn1,-0.7
6,CCOC(=O)c1nn(-c2ccccc2)cc1O,0.05
7,CC(=O)NCCCOc1ccc([N+](=O)[O-])cc1Cl,-0.6
8,COC1C(=O)CCC2(CO2)C1(O)C1(C)OC1CC=C(C)C (stereo not drawn),-1.6
9,CCOC(=O)C1(C#N)C(=O)CSC1=Nc1ccccc1Cl (stereo not drawn),-1.05
10,Cn1c(=O)c2c(nc(OCCc3ccccc3)n2C)n(C)c1=O,1.6
11,N#CC1C=Cc2c(ccc3ccccc23)N1C(=O)c1ccccc1 (stereo not drawn),2.65
12,COc1cc2c(c(OC)c1O)C(=O)CO2,1.55
13,O=C(COc1cc(Cl)c(Cl)cc1Cl)Nc1ccc([N+](=O)[O-])cc1Cl,-0.3
14,CCCN(CCC)CC(=O)N1CC(=O)Nc2ccccc21,0.55
15,CCOC(=O)/C=C/c1nc(C(=O)OCC)c(C)c(=O)[nH]1,1.9
16,CCc1noc2cc(-c3ccccc3)n(C)c(=O)c12,0.35
17,CCOC(=O)Nc1c2ccccc2nc2ccccc12,-1.8
18,CCOC(=O)c1cc[nH]c1CC(=O)NC,0.6
19,CCOC(=O)c1nnsc1-c1ccc(-c2snnc2C(=O)OCC)cc1,0.95
20,CC(C)CCCCCCCCCCCCC(=O)NCC(=O)NC1C(C)OC(Nc2ncnc3nc[nH]c23)C(O)C1O (stereo not drawn),-1.5
